# PubChem BioAssay AID588852 (The Scripps Research Institute Molecular Screening Center, 2011)
# The campaign covered roughly 360,000 compounds. About 4,600 (1.3%) were called active. The sample as a whole holds a higher share of actives than the screen did. Unmarked numbers belong to inactive results.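 Rule for the calls: active = percent inhibition above its own plate's cutoff, namely the mean of that plate's compound wells plus 3 SD; inactive = the rest.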
# Target: Muscarinic acetylcholine receptor M1 (Homo sapiens) (UniProt P11229)
# Test: human M1 muscarinic receptor antagonists, primary screen, CHO-K1 cells, Fluo-8 calcium fluorescence, 1536-well (AID 588852);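 note: peak over basal fluorescence ratio during 140 s after agonist addition; 0% = ACh EC80 plus DMSO and 100% = DMSO alone without agonist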
# Conditions: CHO-K1 hM1, Fluo-8 calcium fluorescence, ACh EC80 antagonist; at 3 µM; stronger effect = higher value
# Muscarinic acetylcholine receptor M1 (Homo sapiens), sequence (P11229 whole entry, looked up): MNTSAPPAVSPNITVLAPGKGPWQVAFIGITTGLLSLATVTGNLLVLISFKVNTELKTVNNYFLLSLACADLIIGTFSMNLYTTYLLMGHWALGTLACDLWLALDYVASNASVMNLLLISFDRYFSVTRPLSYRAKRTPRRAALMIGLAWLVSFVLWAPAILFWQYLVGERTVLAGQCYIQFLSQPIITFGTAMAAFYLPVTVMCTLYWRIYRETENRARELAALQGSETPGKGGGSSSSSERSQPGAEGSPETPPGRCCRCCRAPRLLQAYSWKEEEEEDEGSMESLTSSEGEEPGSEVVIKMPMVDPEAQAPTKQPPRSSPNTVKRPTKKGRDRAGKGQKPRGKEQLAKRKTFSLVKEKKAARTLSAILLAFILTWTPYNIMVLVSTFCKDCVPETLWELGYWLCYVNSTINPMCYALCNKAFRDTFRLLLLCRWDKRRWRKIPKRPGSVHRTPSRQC
row,Compound,inhibition
1,CCOC1=C2CN(S(=O)(=O)c3ccc(C)cc3)[C@H](c3cccs3)C[C@H]2[C@H]2C(=O)N(c3ccccc3)C(=O)[C@H]2C1,1.5%
2,O=C(NCc1ccccc1CN1CCCC1)C1CCN(S(=O)(=O)c2ccc(Cl)cc2)CC1,35.7% (active)
3,COc1ccccc1N1CCN(CCCCOc2ccc(F)cc2)CC1,30.4% (active)
4,Cc1ccc(S(=O)(=O)N2CCN(c3ncnc4ccccc34)CC2)cc1,35.8% (active)
5,CCOC(=O)N1CCN(C(=O)c2ccc3c(=O)n(CCc4ccc(OC)c(OC)c4)c(=O)[nH]c3c2)CC1,62.3% (active)
6,Cc1ccc(S(=O)(=O)NC(C)C(=O)NCc2ccc(Cl)cc2)cc1 (configuration not stated),5.87%
7,CC(=O)Nc1ccc(NC(=O)CSc2nnnn2C2CCCCC2)cc1,-17.6%
8,CCOc1cc(/C=N/NC(=O)c2ccc(CSc3nncn3C)cc2)ccc1OCC(=O)N1CCOCC1,-1.07%
9,CC(=O)Nc1ccc(CNc2nc(NCCN(C)C)nc3cc(-c4ccccc4)sc23)cc1,-17.6%
10,CC(C)(C)CC(=O)Nc1nc(C(N)Cc2ccc(C(F)(F)F)cc2)cs1 (configuration not stated),-6.85%
11,CC(C)(C)S(=O)N1Cc2cc(C(=O)NCCCN3CCOCC3)nc(-c3cccc(-c4cc5ccccc5o4)c3)c2[C@H]1CCO (some centres not stated),-16.2%
12,CCN(C(=O)COC(=O)c1c(C)nn(-c2ccccc2)c1Cl)c1c(N)n(Cc2ccccc2)c(=O)[nH]c1=O,-4.94%
13,CC1(Cc2ccccc2C#N)C(=O)Nc2ccc(-c3ccc4[nH]ccc4c3)cc21 (configuration not stated),8.72%
14,COc1ccc(C)cc1NC(=S)Nc1ccccc1SC,-4.63%
15,Cc1nc2c(OCC(=O)C(C)(C)C)cccn2c1N(C)Cc1cccs1,-8.77%
16,CN(Cc1cccnc1)C(=O)c1cc(COc2ccc3ncccc3c2)on1,50% (active)
17,CC(=O)c1cccc(NC(=S)N2CCN(S(C)(=O)=O)CC2)c1,-7.9%
18,FC(F)(F)Oc1ccc(-c2cn3cccnc3n2)cc1,12.5%
19,CC(C)c1ccc(NC(=O)Cn2ncc3ccccc32)cc1,-20.8%
20,Cc1ccc2c(NC(=O)C3CC3)cccc2n1,-22.4%
21,CC(=O)Nc1ccc(CN2CCC(Oc3ccc(C(=O)N4CCCC4)cc3)CC2)cc1,53.8% (active)
22,N#C[C@]1(S(=O)(=O)c2ccccc2)C[C@@H]2ON=C(c3cccc(Br)c3)[C@@H]2C1,33.5% (active)

row,Compound,inhibition
1,CCCCN1C(=O)/C(=C2/C=CC=CN2C)SC1=S,37.9% (active)
2,CC(=O)Nc1ccc(Nc2ncnc3c2nnn3Cc2ccccc2Cl)cc1,-1.5%
3,CC(=O)Nc1ccc(S(=O)(=O)N2CCC(C(=O)NC3CC3)CC2)cc1,-7.82%
4,N#C/C(=C\c1ccc(N2CCOCC2)o1)C(=O)N1CCOCC1,-4.72%
5,COc1ccc(-n2c(=O)[nH]c3cc(C(=O)NCCc4ccc(OC)c(OC)c4)ccc3c2=O)c(OC)c1,-8.11%
6,COc1ccc(CCNC(=O)COC(=O)Cc2cc(OC)c(OC)c(OC)c2)cc1,-5.89%
7,COc1ccccc1CNC(=O)c1ccc(Cl)c(S(=O)(=O)N2CCCC2)c1,-5.01%
8,CCCn1c(C2CCCN2c2nc(-c3ccc(C)cc3)cs2)nc2cc(Cl)c(N3CCCCC3)cc21 (configuration not stated),-10.7%
9,CC(C)OCCCNc1ncnc2c1[nH]c1ccc(F)cc12,49.6% (active)
10,COc1cc(OC)cc(C(=O)NC(=S)N2CCN(c3ccc(C(F)(F)F)cc3[N+](=O)[O-])CC2)c1,-3.37%
11,O=C(NC1CCCCC1)C1CCC(CNS(=O)(=O)c2ccccc2)CC1 (configuration not stated),2.63%
12,COC(=O)C1=C(C)NC2=C(C(=O)c3ccccc32)C1c1ccc(-c2ccc(C(=O)O)cc2)o1 (configuration not stated),32.9% (active)
13,COc1ccc(C(C)(O)c2nc(-c3cc(F)cc(F)c3)cs2)cc1 (configuration not stated),-4.19%
14,NCCCNC(=S)NCCCN(Cc1ccc(Cl)cc1)c1ccc(Br)cn1,-0.49%
15,OC[C@@H]1CN(Cc2ccc(-c3ccccc3)cc2)C[C@H](n2cnc3c(NC4CCCC4)ncnc32)O1,32% (active)
16,Cc1ccc(OCCCCN2CCCCC2)c(Br)c1,22.6%
17,O=C(CSc1nc2ccccc2c(=O)n1CCCO)NC1CC1,-2.1%
18,CC(C)N1CCC(N2CCN(Cc3cccnc3)CC2CCO)CC1 (configuration not stated),-8.8%
19,CCSc1nc2sc3c(c2c(=O)[nH]1)CC(C)(C)OC3,-5.74%
20,Cc1ccc2cc(C)c(N3CCC(C)CC3)nc2c1,1.39%
21,C/C(=N\NC(=S)NCc1ccccc1)C1CCCCC1,-9.74%
22,CCC(C)N1C(=O)S/C(=C/c2ccc(Sc3nc4ccccc4[nH]3)o2)C1=O (configuration not stated),32.9% (active)

row,Compound,inhibition
1,CCOc1ccc(Nc2nc(Cc3nnc(SCC(=O)NC4CCCC4)n3C)cs2)cc1,-22.9%
2,CCS(=O)(=O)Nc1ccc(C2=NN(S(=O)(=O)c3ccc(F)cc3)C(c3ccco3)C2)cc1 (configuration not stated),-7.75%
3,C=CCn1c2c(c3ccccc31)CCC2,3.67%
4,O=C(CN1C(=O)/C(=C\c2ccc(C(F)(F)F)cc2)Sc2ccccc21)NCc1ccco1,13.9%
5,O=C(Nc1ccccc1Cl)/C(Cl)=C(\Cl)S(=O)c1ccccc1 (configuration not stated),-6.91%
6,CCN(CCCNC(=O)c1ccc2c(c1)NC(=O)CN2C)c1cccc(C)c1,8.18%
7,O=[N+]([O-])c1ccc(CN2CC(N3CC=CC3)CS2(=O)=O)cc1 (configuration not stated),7.78%
8,O=C(CC[C@H]1O[C@@H](n2ccc(=O)[nH]c2=O)[C@H](O)[C@@H]1O)N[C@H](Cc1ccccc1)C(=O)NCCCN1CCCC1=O,-9.33%
9,CCN1C(=O)C(C(=O)NC(C)c2ccccc2)C2CC1(C)Oc1ccccc12 (configuration not stated),-3.28%
10,COc1ccc(S(=O)(=O)N2CCCCCC2)cc1C(=O)N(C)Cc1cccc(OC)c1OC,-2.19%
11,COc1ccc(C2CC(c3cccs3)=NN2C(=O)COC(=O)c2cc3ccccc3cc2O)cc1OC (configuration not stated),-1.73%
12,COc1cccc(OC)c1C(=O)N1CCN(Cc2ccccc2F)CC1,-1.36%
13,CN(C)C(=O)c1cccc(-c2cnc3sc(NCc4ccc5c(c4)OCO5)nn23)c1,-4.01%
14,CCN(CC)S(=O)(=O)c1ccc(N(C)CCc2ccc(OC)c(OC)c2)nc1,-0.86%
15,Cc1c(C)n(Cc2ccc(Cl)cc2)c2ccc(C(=O)NCCCN3CCOCC3)cc12,12.4%
16,O=C(Cn1cnc2ccccc2c1=O)NCC1COc2ccccc2O1 (configuration not stated),-3.89%
17,COc1ccccc1C(CNC(=O)c1cccc(S(=O)(=O)Nc2ccc(F)cc2)c1)N(C)C (configuration not stated),100% (active)
18,CC(C)C1Nc2c(C(=O)O)cccc2C(Nc2ccccc2C(=O)O)C1(C)C (configuration not stated),2.52%
19,O=C(NC1CC1)C1=C[C@H](c2coc3ccccc3c2=O)C[C@H](OCCCCO)O1,-2.15%
20,COc1cc(C=C(OC(C)=O)c2ccc3c(c2)OCO3)cc(OC)c1OC,17.2%
21,COc1ccccc1N(C)S(=O)(=O)c1ccc(C(=O)N2CCC(C(N)=O)CC2)cc1,-7.95%
22,COc1ccc(-c2[nH]ncc2CN(C)Cc2cccnc2)c(F)c1,-0.76%

row,Compound,inhibition
1,Cc1nc2nc(C)c(NS(=O)(=O)c3ccc(C(C)(C)C)cc3)c(=O)n2[nH]1,20.2% (active)
2,CN[C@H]1C[C@H]2c3cc(Oc4ccccc4C)ccc3CCN2C(=O)[C@H]1[C@H](C)O,-8.68%
3,CN(Cc1ccccc1F)c1cc2c(c3c1ccn3C)C1CCC2O1 (configuration not stated),-40.5%
4,Cc1cccc(CSc2nnc(C)c(=O)n2N)c1,-6.73%
5,O=C(c1cccs1)N1CCC(c2nc3ccccc3s2)CC1,-0.25%
6,Cc1nc2cc(NC(=O)Nc3cccc(F)c3)ccc2n1C,-17.2%
7,CC(C)C[C@H]1CNC(=S)N1C[C@H]1CCCN1C[C@H](Cc1ccc(O)cc1)N1C[C@H](Cc2ccc(O)cc2)N(CC2CCCCC2)C1=S,1.57%
8,CCN1CCN(c2ccc([N+](=O)[O-])cc2C(=O)c2ccc(Cl)cc2)CC1,96.3% (active)
9,CC(=O)Nc1ccc(C(=O)CSc2nnc(Cc3ccccc3)o2)cc1,-12.2%
10,C[C@@H]1CN([C@H](C)CO)C(=O)c2cc(Br)cnc2O[C@@H]1CN(C)Cc1cncnc1,-11.6%
11,O=S(=O)(Nc1ccc(Oc2ncccn2)c(Cl)c1)c1ccc(F)cc1,-16.8%
12,CN(C)C(=O)c1cccc(-c2cnc3c(NC=O)cc(-c4ccc(F)cc4)cn23)c1,-4.58%
13,COc1ccc(CNS(=O)(=O)c2ccc(NC(=O)N3CCCCC3)cc2)cc1,33.3% (active)
14,O=c1c2c(ncn1Cc1ccccc1)nc1n2CCC1,-9.57%
15,CCC(=O)Nc1cc(C(F)(F)F)ccc1N1CCCC1,3.67%
16,Nn1c(SCC(=O)Nc2nccs2)nncc1=O,11.7%
17,OCC1(CCc2ccccc2)CCN(Cc2ccc3nsnc3c2)CC1,-4.82%
18,CN(Cc1ccccc1F)C(=O)C(Cc1ccccc1)NC(=O)c1ccccc1 (configuration not stated),33.5% (active)
19,O=C(NCc1ccccc1Cl)C1CCN(c2ncnc3c2nc2n3CCCCC2)CC1,-5.23%
20,COc1ccc(CN2C3CCCC2CC(NC(=O)c2cccc(F)c2)C3)cc1 (configuration not stated),32.6% (active)
21,CCOc1ccc(NC(=O)CN(C)C(=O)c2cccc(S(=O)(=O)N3CCCC3)c2)cc1OCC,7.19%
